Laboratory results as given in PMC12136788.
The full ranking holds about 5,800 sequences; the median of “enrichment r” is about 0.68, and the highest 2% start at about 11. Only a sample is shown.

T1: UNK ZnF1-6 (called full-length) (human, UniProt Q9C0B0 30-357)
T1 sequence: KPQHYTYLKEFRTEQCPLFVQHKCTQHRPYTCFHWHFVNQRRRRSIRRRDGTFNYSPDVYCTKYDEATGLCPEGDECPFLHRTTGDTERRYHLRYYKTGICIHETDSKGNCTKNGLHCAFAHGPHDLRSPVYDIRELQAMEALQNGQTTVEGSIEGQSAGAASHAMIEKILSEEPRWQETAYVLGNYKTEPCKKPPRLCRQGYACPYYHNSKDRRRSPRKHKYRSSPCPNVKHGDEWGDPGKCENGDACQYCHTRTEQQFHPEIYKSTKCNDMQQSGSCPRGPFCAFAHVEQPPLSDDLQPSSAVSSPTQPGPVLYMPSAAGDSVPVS

B1: chr11:43405833:43405939:+|CDS|ENSG00000052841|unk|FALSE|unique (ssRNA)
RNA: GGGAGUUCUACAGUCCGACGAUCGGCCCAAACCCCUGACUGUUCCAUAACUGACUUCAGAAAAAGCCACACUCUGUCCUACUUAGUCAAAGAAUUAGAGGUUCGCAUGGAUCUGAAAGCCAAAAUGCCAGAUGACCAUGCACGCAACAGAGGAUUGAGCAUCA
B2: chr6:1612588:1612689:+|3pUTR|ENSG00000054598|msi1|total|mutant (ssRNA)
RNA: GGGAGUUCUACAGUCCGACGAUCUUUAUUCAUGGACUUGUUUUAAAAUGUAAAUUGCAACACCGUAAUUUAUUUUUAAUUUGCCGUUGGAUGUCGUGGACCAAACGCCAGAAAGUGUUCCCAAAACCUGACGUUAAAUUGCCUCAACAGAGGAUUGAGCAUCA
B3: chr2:111862450:111862553:-|CDS|ENSG00000153107|unk|FALSE|unique (ssRNA)
RNA: GGGAGUUCUACAGUCCGACGAUCUCUUUUUCAGGGGUGCAAAGGUUCAACAUUUCAAGCCAUAAUCAGUCUCCAAAGAGACAUAGUAUUUCUCAUUCUCCAAAUAGUAAUUCUAAUGGCUCCUUUCUUGCACCAGAAACGGAGCAACAGAGGAUUGAGCAUCA
B4: chr7:83961326:83961382:-|CDS_3pUTR|ENSG00000075213|msi1_unk|FALSE|overlapping (ssRNA)
RNA: GGGAGUUCUACAGUCCGACGAUCAAACAGGAGGACCCACGAAUUUGAGAGGGCACCCAGGAGUGUCUGAGCUGCAUUACCUCUAGAAACCUCAAACAAGUAGAAACUUGCCUAGACAAUAACUGGAAAAACAAAUGCAAUAUACAACAGAGGAUUGAGCAUCA
B5: ENSG00000124766:be:win_3951|3pUTR|ENSG00000124766|bound_else_gene|NA|bound_elsewhere_windowed (ssRNA)
RNA: GGGAGUUCUACAGUCCGACGAUCGUUUGGGGGAAAAAAAAGAAAAAAUCAUGCCAGCUAAUCAUGUCAAGUUCACUGCCUGUCAGAUUGUUGAUAUAUACCUUCUGUAAAUAACUUUUUUUGAGAAGGAAAUAAAAUCAGCUGCAACAGAGGAUUGAGCAUCA
B6: chr17:29262523:29262623:-|3pUTR|ENSG00000108256|msi1_unk|FALSE|overlapping (ssRNA)
RNA: GGGAGUUCUACAGUCCGACGAUCACUUUGACUGAUAUUGUAAUUUUCAAAUGUAUAAUAUGUUUACAGAUGUGCCCUGCAUUUAGUCUGCCUUGUUCCUAUUUUGAUUUUUGUUGAGUCUCCUGCCUGCUUGCCAAAAGCUAGCAACAGAGGAUUGAGCAUCA
B7: chrX:149581652:149582231:-|three_prime_utr|ENSG00000267978|control|control|control (ssRNA)
RNA: GGGAGUUCUACAGUCCGACGAUCCAAAUGUUCUUUUAAUGGUCAGUUUAAUGAACUUCACCAUCGAAGUUAAUGAAUGACAGUAGUCACACAUAUUGCUGUUUAUGUUAUUUAGGAGUAAGAUUCUUGCUUUUGAGUCACAUGCAACAGAGGAUUGAGCAUCA
B8: chr15:48879495:48879609:+|3pUTR|ENSG00000255302|msi1|total|mutant (ssRNA)
RNA: GGGAGUUCUACAGUCCGACGAUCGACACUAAAUGUGUGUGAAUGUACAAAGAAAACAAACCAUUGCUUAUGCUGUUAUAUACCCGAGAAAUUUUGUUUUGCUUGCUGUUUUAACUUGACAGAUGAAGGACUUCCGUUGAACUUCAACAGAGGAUUGAGCAUCA
B9: chr16:87831719:87831834:-|3pUTR|ENSG00000103257|msi1_unk|FALSE|overlapping (ssRNA)
RNA: GGGAGUUCUACAGUCCGACGAUCCCUGCGUUUGGAGGCCCCUGGGCUCUCACCCAGUCCCCACCCGCCUGCAGAGAGGGAACUAGGGCACCCCUUGUUUCUGUUGUUCCCGUGAAUUUUUUUCGCUAUGGGAGGCAGCCGAGGCAACAGAGGAUUGAGCAUCA
B10: chr8:93925380:93925481:+|3pUTR|ENSG00000164951|msi1|total|mutant (ssRNA)
RNA: GGGAGUUCUACAGUCCGACGAUCAUUUAUUUCUAAAUGUUUUGACUGGGCAUUUUUCUUUUAAUGAAAUAUGUGGACUGCUCCCGCAAACCCUAUUUUCAGCUACUAUUUGAAUAUUCUUGAACACCACCACUGAAGAGUUUCCAACAGAGGAUUGAGCAUCA
B11: chr14:88572724:88572825:+|CDS|ENSG00000100722|unk|FALSE|unique (ssRNA)
RNA: GGGAGUUCUACAGUCCGACGAUCGUGACACUUACAUAUGGUUCUUCUCGCCCUUCUAUUGAAAUUUAUCGACCACCUGCAAGUAGAAAUGCAGAUAGUGGUGUUCAUUUAAACAGGUUGCAAUUUCAACAGCAGCAGAAUAGUCAACAGAGGAUUGAGCAUCA
B12: chr17:42200006:42200107:-|3pUTR|ENSG00000173757|unk|FALSE|unique (ssRNA)
RNA: GGGAGUUCUACAGUCCGACGAUCAAGCUGCCGUUUGCCUUGGCUUGGUUUCAUACACUGAUUUAUUUUUCUAUGCCAGGCAGUAGAGUCUCUCUGCCUCUGAGGAGCAGGCUACCCGCAUCCCACUCAGCCCCUCCCUACCCCCAACAGAGGAUUGAGCAUCA
B13: ENSG00000087269:stop:overlap|stop_codon|ENSG00000087269|stop_codon|NA|stop_codon (ssRNA)
RNA: GGGAGUUCUACAGUCCGACGAUCGGCUGGCUGGUCUCGAAUUCCCGACCUCAGGUAAUCCACCUGCCUUGGCCCCCCAAUUAUAGGUGUGAGCCACAGCACCCAGCCAAAAAAGUAAUUUUUUUUAGAGUAAUAAUGCUAUAACAACAGAGGAUUGAGCAUCA
B14: chr5:41382290:41382405:-|CDS|ENSG00000182836|unk|total|mutant (ssRNA)
RNA: GGGAGUUCUACAGUCCGACGAUCGGCCAAAAAGCUCAUGCGGAAAUGGUCCGCCACUCAGACAAUGAAUUUUACUGGCCAGCCCGGAGCUGGAAUUCGUUAUUUUGAUCUUCGAAUUUCCACCAAGCCCAGAGACCCCGACAACAACAGAGGAUUGAGCAUCA

molecular target: T1, UNK ZnF1-6 (called full-length); experiment: nsRBNS (natural sequence RNA bind-n-seq); RBNS binding buffer (assumed for nsRBNS): 25 mM Tris pH 7.5, 150 mM KCl, 3 mM MgCl2, 0.01% Triton X-100, 500 ug/ml BSA, 20 U/ml SUPERase-In, 4 C; UNK is unkempt and MSI1 is Musashi-1; names of the RNAs are library labels; protein concentration not given here; high values mean tight binding

**Q.** How did the binding signal turn out when B1 was run?
**A.** The binding signal was 1.07 enrichment R.

**Q.** Which binding signal does the source give for B2 here?
**A.** The binding signal was 0.325 enrichment R.

**Q.** For B3, which binding signal is on record?
**A.** The binding signal was 1.49 enrichment R.

**Q.** How did the binding signal turn out when B4 was run?
**A.** The binding signal was 0.962 enrichment R.

**Q.** Which binding signal does the source give for B5 here?
**A.** The binding signal was 0.788 enrichment R.

**Q.** B6 was tested. Which binding signal did it give?
**A.** The binding signal was 0.807 enrichment R.

**Q.** With B7 as the binder, how does the binding signal read?
**A.** The binding signal was 0.441 enrichment R.

**Q.** B8 was tested. Which binding signal did it give?
**A.** Its binding signal is 0.453 enrichment R.

**Q.** B9 was tested. Which binding signal did it give?
**A.** Its binding signal is 0.701 enrichment R.

**Q.** For B10, which binding signal is on record?
**A.** The binding signal was 0.657 enrichment R.

**Q.** For B11, which binding signal is on record?
**A.** Its binding signal is 0.593 enrichment R.

**Q.** B12 was tested. Which binding signal did it give?
**A.** Its binding signal is 0.936 enrichment R.

**Q.** How did the binding signal turn out when B13 was run?
**A.** The binding signal was 0.968 enrichment R.

**Q.** B14 was tested. Which binding signal did it give?
**A.** Its binding signal is 0.445 enrichment R.
